# Screening results as filed in PubChem.
# Pf growth 48h: P. falciparum growth inhibition at 48 hours (one generation); Potency, µM (highest dose often 28.7 µM), for inactives: top-dose activity change, negative = inhibition, hits mostly inhibitors; P. falciparum luciferase growth in erythrocytes, 48 h; 310,000 tested, 5.9% active; note: potency is the fitted concentration of half-maximal effect; % is set by controls: 0 for no effect and ±100 for the full control effect
#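 Growth was read as firefly luciferase luminescence after a 48 h, 37 C, 5% CO2 exposure of compounds to reporter-bearing P. falciparum cultures (0.1% parasitemia, 2% hematocrit final) in Albumax-supplemented RPMI 1640.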
# Pf growth 96h: inhibits malaria parasite growth, 96 h; P. falciparum luciferase reporter growth, 96 h; Potency, µM (highest dose often 28.7 µM), for inactives: top-dose activity change, negative = inhibition, most hits filed as inhibitors; 320,000 tested, 6.9% active; AID 504834; note: potency is the fitted concentration of half-maximal effect; % is set by controls: 0 for no effect and ±100 for the full control effect
#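 Erythrocytes infected with luciferase-expressing P. falciparum were dispensed at 2% hematocrit and 0.05% parasitemia (final), then incubated with compounds 96 hours at 37 C in 5% CO2. Luminescence after detection reagent addition reported growth.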
# HCV inhibitor: HCV inhibition. Huh7.5.1 HCVcc-Cre infection, luciferase reporter, 44 h. Potency, µM (doses to about 41.8 µM), without a hit: at the top dose activity change, negative = inhibition, most hits filed as inhibitors. 340,000 tested, 3.4% active. AID 651820; note: potency is the fitted concentration of half-maximal effect; % is set by controls: 0 for no effect and ±100 for the full control effect
#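 Compounds are dispensed onto cells plated 4 h earlier at 1,000 per well, with HCVcc-Cre virus (about 0.5 moi) added next. Following 44 h of culture, luminescent signal is measured for 15 sec after 15 min with substrate at room temperature.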
# CHX counter: counter-screen for Shiga toxin inhibitors: cycloheximide protein synthesis inhibition; max response, %; 300,000 tested, 12% active; cell reporter, cycloheximide protein synthesis inhibition counterscreen; in the data active = max response mostly above about 13%, no sharp cut-off; inactive = mostly below about 14%; note: read at 38.3 µM for the half of the compounds with a filed dose; 0% is about no effect
# Shiga inhibitor: inhibitors of Shiga toxin in Vero cells; Vero cells, Shiga toxin protein synthesis inhibition reporter; inhibition, % at 38.7 µM; 290,000 tested, 9.2% active; AID 2315; in the data active = inhibition mostly above about 28%, no sharp cut-off; inactive = mostly below about 43%; note: 0% is about no effect
# HCMV antiviral: inhibitors of human cytomegalovirus; 410,000 tested, 4.5% active; activity change, negative = inhibition, % at 57.5 µM; HFF cells, HCMV-luciferase reporter, 72 h; active compounds read low; in the data active = activity change below about -60%; inconclusive = no clear call, values can overlap the other calls; inactive = above about -39%; note: % is set by controls: 0 for no effect and ±100 for the full control effect
#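 Human foreskin fibroblasts infected with luciferase-reporter HCMV at MOI 1 PFU/cell, compounds at two doses. Luciferase measured 72 h post infection; normalized to buffer-only basal and Salinomycin (10uM) controls.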
# Numbers without * were called inactive; i = inactive; u = inconclusive; x = no result given; [ ] = another dose, or the depositor's remark. Shown are actives, neighbours in structure and some others; about 21% of the full set was active somewhere. Unless noted, calls come from the whole dose curve; as a rule, active = well fitted inhibition curve with a large enough effect; inconclusive = small, poorly fitted or top-dose-only effect, or another doubt; inactive = no such curve, though single readings can be large or run the other way.
SMILES,Pf growth 48h,Pf growth 96h,HCV inhibitor,CHX counter,Shiga inhibitor,HCMV antiviral
Cc1ccccc1NC(=O)Cn1c(=O)n(CCC(=O)NCc2ccc3c(c2)OCO3)c(=O)c2sccc21,x,x,x,x,x,17
Cc1ccc(NC(=S)NCC2CCCO2)cc1C (stereo unspecified),11%,19%,-14%,9,12,-9
O=C(Nc1ccc2c(c1)CCC2)c1cc(F)cc(F)c1,151%,179%,u,x,x,6
O=C(N/N=C/c1ccncc1)c1cccc(NC(=O)c2ccccc2Cl)c1,u,-26%,-10%,-1,-4,-4
CCOC(=O)c1[nH]c(C)c(/C=N/O)c1C,x,u,-4%,0,26,-21
CCOC(=O)c1ccc2nc(C)c(CCC(C)=O)c(Cl)c2c1,60%,80%,-12%,39*,93*,-6
O=C(c1cc(C2CC2)on1)N1CCCC(N2CCN(c3cccc(C(F)(F)F)c3)CC2)C1 (stereo unspecified),12µM*,0%,1%,-4,-2,-32
Cc1ccc(NC(=O)/C(C#N)=C(\N)C(Cl)(Cl)Cl)nc1,208%,-8%,10µM*,38*,76*,x
CC(=O)Nc1cc2c(cc1[N+](=O)[O-])-c1ccccc1C2=NO,x,x,4%,x,x,11
O=C(CN1C(=O)CCSc2ccccc21)Nc1ccccc1F,x,x,x,x,x,12
CCN(CC)CCCNC(=O)c1c(C)oc2ncn(CC(C)C)c(=O)c12,x,x,x,x,x,12
COc1ccc(NC(=O)CS(=O)(=O)c2cn(CC(=O)N3CCCC3)c3ccccc23)c(OC)c1,-15%,-18%,-5%,1,14,-38
CC(=O)c1ccc(-n2c(SCC(=O)c3c[nH]c4ccccc34)nc3ccccc3c2=O)cc1,12µM*,u,u,15,7,-88*
CCc1ccc(OCC(=O)N/N=C(\C)c2ccc(-n3ccnc3)cc2)cc1,u,u,-12%,16*,51*,33
CCN1CCCC1CNC(=O)CSCc1nc(-c2ccccc2C)oc1C (stereo unspecified),u,-4%,u,-1,-11,-3
CCN(CC)CC(O)COc1ccc2c(c1)OCO2 (stereo unspecified),x,30%,3%,-1,-3,-98*
Nc1nc2ccccc2n1C(=O)c1cccs1,0%,15%,0%,51*,91*,18
CCc1nnc(NC(=O)c2cccnc2)s1,x,13%,-25%,-4,-11,2
Cn1c2ccccc2c2cc(/C=N/NC(=O)c3ccc(N)cc3)ccc21,13µM*,u,11µM*,13,24,1
Cc1ccc(S(=O)(=O)Nc2nc3ccccc3s2)cc1,x,u,11%,-4,-11,45
Cc1c(NC(=O)c2cc([N+](=O)[O-])ccc2N2CCOCC2)cccc1-c1nc2ccccc2o1,x,x,x,x,x,-21
CCCNc1ncnc2onc(C)c12,24%,2%,u,-6,-8,33
Cc1nnsc1C(=O)N1CCCC(N2CCN(c3cccc(C(F)(F)F)c3)CC2)C1 (stereo unspecified),13µM*,u,-14%,2,1,-61*
Cc1cccc([C@H]2[C@@H]3C=CC(C)C[C@@H]3C(=O)N2Cc2ccccc2)c1 (stereo partly specified),x,x,x,1,i,x
COc1ccc(NC(=O)COC(=O)c2ccc(S(=O)(=O)N(C)c3ccccc3OC)cc2)c(OC)c1,-10%,1%,x,-3,-12,x
SMILES,Pf growth 48h,Pf growth 96h,HCV inhibitor,CHX counter,Shiga inhibitor,HCMV antiviral
O=C(N/N=C/c1ccoc1)c1ccc(Br)cc1,-24%,u,5%,36*,36*,-17
Clc1ccc(SCc2cn3cccnc3n2)cc1,65%,65%,-17%,27*,97*,-10
N#CCOc1ccccc1/C=C/c1nc2ccccc2c(=O)[nH]1,0%,35%,-9%,30*,83*,-8
CC(C)CCOP(=O)(c1ccccc1)c1ccccc1,15µM*,u,-8%,-2,-2,-38
CCCc1ccc2oc(C(=O)N3CCC(COC)C3)c(C)c2c1 (stereo unspecified),78%,u,31%,33*,x,57
CC(=O)Nc1ccc(S(=O)(=O)Nc2nc3ccccc3s2)cc1,10%,x,-15%,5,-24,42
COc1ccc(/C=N/c2c(-c3ccco3)nc3ccccn23)cc1OC,u,x,23%,-5,-5,56
O=C(O)c1cccc(-c2noc(-c3cccc(Cl)c3)n2)c1,u,u,x,x,x,213
Cc1ccc(C)c(CN2C(=O)c3ccccc3S(=O)c3ccc(C(=O)NCc4ccco4)cc32)c1 (stereo unspecified),x,x,x,x,x,-17
Cc1ccccc1CNC(=O)Nc1ccc(Cl)cc1,109%,7%,-20%,34*,69*,-28
CCN(CC)CCCN=C1N[C@@H](c2cccc(F)c2)C(C(=O)OC)=C(C)N1Cc1ccccc1,x,x,u,x,x,-11
Fc1cccc(-c2cc3nc4c(c(N5CCC6(CC5)OCCO6)n3n2)CCCC4)c1,9.3µM*,14%,13µM*,28*,108*,14
O=C(C1=C[C@@H](c2ccc(C(F)(F)F)cc2)C[C@@H](OCCCCO)O1)N1CCN(Cc2ccc3c(c2)OCO3)CC1,u,9.3µM*,-14%,-2,-3,x
O=C(CCl)N(c1ccccc1)C1CCCCC1,10µM*,13µM*,4µM*,-6,-26,-113*
O=C(Nc1ccccc1C(=O)Nc1ccc2c(c1)OCO2)c1ccco1,59%,127%,13µM*,-2,-10,2
NC(=O)C1Cc2ccccc2CN1C(=O)c1cc(C2CC2)nn1-c1ccccc1 (stereo unspecified),x,x,u,x,x,-77*
O=C(NC(=S)NC1CCS(=O)(=O)C1)c1ccccc1 (stereo unspecified),-2%,u,7%,5,11,-29
COc1cc(CN2CCC(N3CCC(C(=O)N4CCCC4)CC3)CC2)cc2c1OCO2,32%,-6%,10µM*,-3,4,45
Cc1ccc2c(C)c(C(=O)N3CCCCC3CO)oc2c1C (stereo unspecified),28%,u,u,21*,67*,-1
COc1ccc(N(C(C)C(=O)N2CCCC2)S(C)(=O)=O)cc1 (stereo unspecified),-4%,3%,7%,1,x,-1
CCCc1ccc(C2Sc3ccccc3NC3=C2C(=O)c2ccccc23)cc1 (stereo unspecified),x,x,x,x,x,-93*
O=C(NC1CCCC1)c1ccc(Cl)s1,u,4%,-4%,3,11,-77*
